Measurements: PubChem BioAssay (Tox21)
Records with an inconclusive call do not appear. Where a structure was tested more than once in an assay, its records may differ in their call. Activity calls are given as the source filed them. Unless noted, calls follow the shape of the full dose curve.

Assays:
[1] = Nuclear factor erythroid 2-related factor 2/antioxidant responsive element (Nrf2/ARE) small molecule agonists: qHTS cell viability counter screen in human keratinocytes (AID 1919968; active = well fitted curve in the direction sought with a large enough effect in the repeat runs; an effect the other way counts as inactive or inconclusive; also: nearly all actives have a fitted effect of over 55% in size)
Procedure, shortened: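 CellTiter-Fluor fluorescence, read 1 h after reagent, gave viability in the same wells as the ARE-luciferase assay. KeratinoSens cells (1,500/well) had 23 h compound exposure at 37 C/5% CO2 following 5 h plating.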

[2] = Nuclear factor erythroid 2-related factor 2/antioxidant responsive element (Nrf2/ARE) small molecule agonists: luciferase reporter gene qHTS assay in human keratinocytes (AID 1919969); also: nearly all actives have a fitted effect of over 35% in size; also: potency is read from the fitted curve at half-maximal effect
[3] = biological target: Gonadotropin-releasing hormone receptor (Homo sapiens) (UniProt P30968); test: Human gonadotropin-releasing hormone receptor (GnRHR) small molecule agonists, calcium flux assay in GnRHR-HEK293 cells (AID 1920063); also: nearly all actives have a fitted effect of over 35% in size
Sequence of Gonadotropin-releasing hormone receptor (Homo sapiens) (P30968 whole entry, looked up): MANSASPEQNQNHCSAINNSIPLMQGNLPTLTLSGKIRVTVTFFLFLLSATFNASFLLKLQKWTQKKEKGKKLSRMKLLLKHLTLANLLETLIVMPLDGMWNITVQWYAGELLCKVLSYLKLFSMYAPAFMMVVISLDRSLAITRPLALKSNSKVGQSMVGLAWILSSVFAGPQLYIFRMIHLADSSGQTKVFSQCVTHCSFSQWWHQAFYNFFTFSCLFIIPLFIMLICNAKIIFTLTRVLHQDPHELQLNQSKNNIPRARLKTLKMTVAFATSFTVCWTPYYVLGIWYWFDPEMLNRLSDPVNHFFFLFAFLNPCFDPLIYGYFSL
Procedure, shortened: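 Agonist mode: compounds at 15 concentrations, in triplicate, went onto calcium dye-loaded GnRHR-HEK293 cells. Intracellular calcium was then followed as 480/540 nm fluorescence at 1 s intervals over 3 min.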

[4] = biological target: KiSS-1 receptor (Homo sapiens) (UniProt Q969F8); test: Human kisspeptin (KISS1R) small molecule agonists, calcium flux assay in KISS1R-HEK293 cells (AID 1920064; active = well fitted curve in the direction sought with a large enough effect in the repeat runs; an effect the other way counts as inactive or inconclusive)
Sequence of KiSS-1 receptor (Homo sapiens) (Q969F8 whole entry, looked up): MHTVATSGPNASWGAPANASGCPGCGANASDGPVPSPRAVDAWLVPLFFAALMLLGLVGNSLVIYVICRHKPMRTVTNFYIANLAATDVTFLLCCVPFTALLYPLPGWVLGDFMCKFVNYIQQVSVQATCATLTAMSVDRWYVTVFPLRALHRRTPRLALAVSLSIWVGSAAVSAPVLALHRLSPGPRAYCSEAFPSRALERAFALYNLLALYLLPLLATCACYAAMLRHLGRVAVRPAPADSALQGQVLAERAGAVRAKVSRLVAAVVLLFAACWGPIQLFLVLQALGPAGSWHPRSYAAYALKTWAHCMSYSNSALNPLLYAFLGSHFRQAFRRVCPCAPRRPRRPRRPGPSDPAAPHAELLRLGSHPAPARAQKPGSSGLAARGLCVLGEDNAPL
Procedure, shortened: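 Agonist mode: intracellular calcium rise tracked at 1 s intervals over 3 min (480/540 nm) immediately after compound addition to dye-loaded KISS1R-HEK293 stable cells. Each compound tested at 15 concentrations in triplicate.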

[5] = G protein-coupled receptor (GPCR) small molecule agonists, calcium flux assay: HEK293 wild type cell line counter screen (AID 1920065)
Procedure, shortened: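 Calcium flux counter screen: compound added in agonist mode at 15 concentrations in triplicate to dye-loaded parental HEK293 cells. Fluorescence (480/540) read kinetically for 3 min; ATP served as positive control.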

[6] = p53 small molecule agonists, cell-based qHTS assay with human liver microsomes: qHTS cell viability counter screen (AID 1963579); also: nearly all actives have a fitted effect of over 45% in size
Procedure, shortened: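 Luminescent CellTiter-Glo read-out, 30 min at room temperature, gauged cytotoxicity in p53RE-bla cells exposed 16 h at 37 C to DMSO-dissolved compounds with metabolic activation by human liver microsomes and NADPH, each 0.5 mg/mL final.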

[7] = p53 small molecule agonists, cell-based qHTS assay with rat liver microsomes: qHTS cell viability counter screen (AID 1963580); also: nearly all actives have a fitted effect of over 45% in size
Procedure, shortened: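 Luminescent ATP readout (CellTiter-Glo, 30 min at room temperature) reports viability of p53RE-bla HCT-116 cells after 16 h at 37 C with test compounds under metabolic activation by rat liver microsomes and NADPH at 0.5 mg/mL final each.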

[8] = p53 small molecule agonists, cell-based qHTS assay: qHTS cell viability counter screen (AID 1963581); also: nearly all actives have a fitted effect of over 45% in size
Procedure, shortened: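 Counter screen read by CellTiter-Glo luminescence (ATP content, 30 min at room temperature), run in the same wells as the beta-lactamase reporter read. HCT-116 p53RE-bla cells saw compounds for 16 h at 37 C.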

[9] = biological target: 5-hydroxytryptamine receptor 2A (Homo sapiens) (UniProt P28223); test: 5-hydroxytryptamine receptor 2A (HTR2A) small molecule antagonists, cell-based qHTS assay (AID 1963586); also: nearly all actives have a fitted effect of over 45% in size; also: potency is read from the fitted curve at half-maximal effect
Sequence of 5-hydroxytryptamine receptor 2A (Homo sapiens) (P28223 whole entry, looked up): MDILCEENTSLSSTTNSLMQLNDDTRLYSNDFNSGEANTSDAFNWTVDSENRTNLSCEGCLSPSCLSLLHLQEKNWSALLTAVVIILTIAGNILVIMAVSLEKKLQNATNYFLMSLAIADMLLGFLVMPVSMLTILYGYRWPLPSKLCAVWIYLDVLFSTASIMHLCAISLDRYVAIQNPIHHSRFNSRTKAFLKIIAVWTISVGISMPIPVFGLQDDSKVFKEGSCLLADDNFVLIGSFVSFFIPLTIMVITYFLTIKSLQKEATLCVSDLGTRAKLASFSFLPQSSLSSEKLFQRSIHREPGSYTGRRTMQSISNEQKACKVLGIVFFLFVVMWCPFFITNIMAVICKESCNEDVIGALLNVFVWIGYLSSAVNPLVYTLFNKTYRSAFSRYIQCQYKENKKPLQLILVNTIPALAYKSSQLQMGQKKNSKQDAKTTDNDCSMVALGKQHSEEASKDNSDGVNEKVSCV
Procedure, shortened: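 CHO cells stably expressing human HTR2A were plated for 18 h at 37 C, then loaded with calcium dye for 1 h. Compounds were preincubated 5 min at room temperature before DOI (4 nM solution) was added. Kinetic fluorescence was read for 3 min.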

[10] = biological target: 5-hydroxytryptamine receptor 2A (Homo sapiens) (UniProt P28223); test: 5-hydroxytryptamine receptor 2A (HTR2A) small molecule agonists, cell-based qHTS assay (AID 1963587); also: nearly all actives have a fitted effect of over 30% in size
Procedure, shortened: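 HTR2A-CHO cells, plated 18 h at 37 C/5% CO2, dye-loaded 1 h at 37 C; compounds in DMSO added by pin tool (agonist mode). Intracellular calcium flux read as kinetic fluorescence on FDSS over 2 min at 1 s intervals.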

[11] = biological target: Muscarinic acetylcholine receptor M1 (Homo sapiens) (UniProt P11229); test: Cholinergic receptor muscarinic 1 (CHRM1) small molecule antagonists, cell-based qHTS assay (AID 1963588); also: nearly all actives have a fitted effect of over 40% in size; also: potency is read from the fitted curve at half-maximal effect
Sequence of Muscarinic acetylcholine receptor M1 (Homo sapiens) (P11229 whole entry, looked up): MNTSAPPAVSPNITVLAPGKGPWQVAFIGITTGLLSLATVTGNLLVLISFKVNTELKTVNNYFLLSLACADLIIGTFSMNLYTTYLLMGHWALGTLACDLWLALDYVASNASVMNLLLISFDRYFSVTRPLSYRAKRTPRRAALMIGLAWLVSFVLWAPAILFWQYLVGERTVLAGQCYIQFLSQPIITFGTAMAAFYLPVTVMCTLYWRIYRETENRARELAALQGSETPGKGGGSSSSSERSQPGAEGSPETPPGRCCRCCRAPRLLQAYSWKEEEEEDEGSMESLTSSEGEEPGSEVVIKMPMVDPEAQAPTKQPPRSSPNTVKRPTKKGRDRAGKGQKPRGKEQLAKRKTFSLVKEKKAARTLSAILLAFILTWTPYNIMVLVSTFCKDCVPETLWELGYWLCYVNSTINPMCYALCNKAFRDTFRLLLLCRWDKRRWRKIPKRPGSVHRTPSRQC
Procedure, shortened: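 Compounds were tested at 15 concentrations in three independent runs. Dye-loaded CHRM1-CHO cells were exposed 5 min at room temperature before stimulation by acetylcholine added at 50nM. Intracellular calcium was read kinetically on FDSS for 3 min.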

[12] = biological target: Muscarinic acetylcholine receptor M1 (Homo sapiens) (UniProt P11229); test: Cholinergic receptor muscarinic 1 (CHRM1) small molecule agonists, cell-based qHTS assay (AID 1963589); also: nearly all actives have a fitted effect of over 35% in size; also: potency is read from the fitted curve at half-maximal effect
Procedure, shortened: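 Agonist-mode calcium-flux screen: compounds at 15 concentrations, three independent runs, were pin-transferred onto dye-loaded human CHRM1-CHO cells. Fluorescence was then recorded kinetically every second over minutes.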

[13] = biological target: Beta-2 adrenergic receptor (Homo sapiens) (UniProt P07550); test: Adrenergic beta2 receptor (ADRB2) small molecule antagonists, cell-based qHTS assay (AID 1963592); also: series mostly up to about 92 µM; nearly all actives have a fitted effect of over 50% in size
Sequence of Beta-2 adrenergic receptor (Homo sapiens) (P07550 whole entry, looked up): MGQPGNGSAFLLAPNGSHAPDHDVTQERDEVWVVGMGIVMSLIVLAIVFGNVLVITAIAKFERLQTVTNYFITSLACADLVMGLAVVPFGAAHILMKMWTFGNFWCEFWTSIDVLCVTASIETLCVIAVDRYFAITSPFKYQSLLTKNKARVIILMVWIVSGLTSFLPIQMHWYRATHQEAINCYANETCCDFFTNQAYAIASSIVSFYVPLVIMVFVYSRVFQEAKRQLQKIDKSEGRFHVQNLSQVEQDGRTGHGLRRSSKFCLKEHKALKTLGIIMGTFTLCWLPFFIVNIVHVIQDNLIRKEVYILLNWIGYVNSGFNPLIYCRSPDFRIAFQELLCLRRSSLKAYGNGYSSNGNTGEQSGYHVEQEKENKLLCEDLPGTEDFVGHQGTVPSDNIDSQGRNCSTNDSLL
Procedure, shortened: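 Assay format: CHO-ADRB2 cells, 18-20hr seeding at 37C/5% CO2, then compound plus 1nM isoproterenol agonist mix for 0.5hr RT. Homogeneous time-resolved fluorescence cAMP detection after 1hr, expressed as 665/615 nm ratio.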

[14] = biological target: Beta-2 adrenergic receptor (Homo sapiens) (UniProt P07550); test: Adrenergic beta2 receptor (ADRB2) small molecule agonists, cell-based qHTS assay (AID 1963593);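 also: CHO cells stably overexpressing human ADRB2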
Procedure, shortened: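 CHO cells stably over-expressing ADRB2 were plated overnight at 37C, then dosed with compounds plus a stimulation mix containing 100uM IBMX and 25uM Ro-20-1724 for 0.5hr at room temperature. cAMP was measured by HTRF competition, 1hr.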

[15] = biological target: D(2) dopamine receptor (Homo sapiens) (UniProt P14416); test: Dopamine D2 receptor (DRD2) small molecule agonists, cell-based qHTS assay (AID 1963594); also: nearly all actives have a fitted effect of over 35% in size
Sequence of D(2) dopamine receptor (Homo sapiens) (P14416 whole entry, looked up): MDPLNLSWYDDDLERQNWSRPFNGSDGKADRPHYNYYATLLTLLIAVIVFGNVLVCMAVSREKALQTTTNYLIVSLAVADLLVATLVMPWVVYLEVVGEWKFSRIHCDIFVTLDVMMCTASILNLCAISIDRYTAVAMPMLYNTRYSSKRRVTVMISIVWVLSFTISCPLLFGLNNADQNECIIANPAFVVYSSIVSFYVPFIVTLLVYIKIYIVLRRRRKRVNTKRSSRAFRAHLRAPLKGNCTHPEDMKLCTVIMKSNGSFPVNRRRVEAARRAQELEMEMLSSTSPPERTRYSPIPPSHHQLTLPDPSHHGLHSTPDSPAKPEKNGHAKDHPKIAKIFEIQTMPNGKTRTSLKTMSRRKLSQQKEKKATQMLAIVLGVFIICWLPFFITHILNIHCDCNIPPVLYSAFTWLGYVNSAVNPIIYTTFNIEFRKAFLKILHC
Procedure, shortened: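 HEK293 cells stably expressing DRD2 were cultured 24 h at 37 C, then given Ro20-1724 (0.1 mM final) and compounds for 10 min at room temperature. NKH477 (200nM) was then added for 30 min. cAMP was read by HTRF.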

[16] = biological target: D(2) dopamine receptor (Homo sapiens) (UniProt P14416); test: Dopamine D2 receptor (DRD2) small molecule antagonists, cell-based qHTS assay (AID 1963595; active = well fitted inhibition curve with a large enough effect in the signal ratio in the repeat runs, with a control signal flat; the % refers to the signal ratio)
Procedure, shortened: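 Stable D2 receptor HEK293 line, 24 h after seeding. Compound preincubated 10 min, then quinpirole (12 nM) with forskolin analogue NKH477 (200 nM), 30 min, room temperature. Detection by time-resolved FRET of cAMP.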

[17] = cAMP Responsive Elements (CRE) small molecule agonists, cell-based qHTS assay (AID 1963590)
Procedure, shortened: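 Agonist mode: compound added to CRE-bla HEK 293T cells (2,000/well, 18 h after plating) for 3 h at 37 C/5% CO2. Reporter activity detected via FRET beta-lactamase substrate, 2 h room-temperature loading.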

[18] = cAMP Responsive Elements (CRE) small molecule antagonists, cell-based qHTS assay (AID 1963591; active = well fitted inhibition curve with a large enough effect in the signal ratio in the repeat runs, not every such curve was filed as active; the % refers to the signal ratio)
Procedure, shortened: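 Antagonist mode: compounds are added alongside the adenylyl cyclase activator NKH477 (0.25 uM final) to CRE-bla HEK293T cells for 3 h. LiveBLAzer FRET substrate, 2 h at room temperature, reports bla expression.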
% is scaled to controls: 0 for no effect and ±100 for the full control effect.

O=C(O)CCCCCCCCCCC(=O)O
inactive: Potency [1] | Potency [2] | Potency [3] | Potency [4] | Potency [5] | Potency [6] | Potency [7] | Potency [8] | Potency [9] | Potency [10] | Potency [11] | Potency [12] | Potency [13] | Potency [14] | Potency [15] | Potency [16]

C=C[C@H]1CN2CC[C@H]1C[C@H]2[C@H](O)c1ccnc2ccc(OC)cc12
inactive: Potency [1] | Potency [2] | Potency [3] | Potency [4] | Potency [5] | Potency [6] | Potency [7] | Potency [8] | Potency [9] | Potency [11] | Potency [12] | Potency [17] | Potency [18] | Potency [13] | Potency [15] | Potency [16]

O=C(O)c1ccc(C(=O)O)c(C(=O)O)c1
inactive: Potency [1] | Potency [2] | Potency [3] | Potency [4] | Potency [5] | Potency [6] | Potency [7] | Potency [8] | Potency [9] | Potency [10] | Potency [11] | Potency [12] | Potency [17] | Potency [18] | Potency [13] | Potency [15] | Potency [16]

N[C@@H](Cc1c[nH]c2ccccc12)C(=O)O
inactive: Potency [1] | Potency [2] | Potency [3] | Potency [4] | Potency [5] | Potency [6] | Potency [7] | Potency [8] | Potency [9] | Potency [11] | Potency [12] | Potency [17] | Potency [18] | Potency [13] | Potency [14] | Potency [15] | Potency [16]

C[n+]1ccn(CCO)c1
inactive: Potency [1] | Potency [2] | Potency [3] | Potency [4] | Potency [5] | Potency [6] | Potency [7] | Potency [8] | Potency [9] | Potency [11] | Potency [12] | Potency [17] | Potency [18] | Potency [13] | Potency [15] | Potency [16]

O=[N+]([O-])c1ccc(/C=C/c2ccc([N+](=O)[O-])cc2S(=O)(=O)O)c(S(=O)(=O)O)c1
inactive: Potency [1] | Potency [2] | Potency [3] | Potency [4] | Potency [5] | Potency [6] | Potency [7] | Potency [8] | Potency [9] | Potency [10] | Potency [11] | Potency [12] | Potency [18] | Potency [13] | Potency [16]

O=S(=O)(Oc1ccc(Cl)cc1Cl)c1ccccc1
active: Potency [2] 69.8 µM
inactive: Potency [1] | Potency [3] | Potency [4] | Potency [5] | Potency [6] | Potency [7] | Potency [8] | Potency [9] | Potency [10] | Potency [11] | Potency [12] | Potency [17] | Potency [18] | Potency [13] | Potency [15] | Potency [16]

O=C(COc1ccc(Cl)cc1)N1CCN(Cc2ccc3c(c2)OCO3)CC1
inactive: Potency [1] | Potency [2] | Potency [3] | Potency [4] | Potency [5] | Potency [6] | Potency [7] | Potency [8] | Potency [12] | Potency [17] | Potency [18] | Potency [13] | Potency [15] | Potency [16]
37.5 µM (active) and inactive: Potency [11]
29.8 µM (active) and inactive: Potency [9]

CCCCCCCCCCCC(=O)N(C)CC(=O)O
inactive: Potency [1] | activity, positive = activation [2] 0.794% [at 8.39 µM] | Potency [3] | Potency [4] | Potency [5] | Potency [6] | Potency [7] | Potency [8] | Potency [9] | Potency [10] | Potency [11] | activation [12] -0.383% [at 6.97 µM] | activity change, negative = inhibition [18] 5.29% [at 8.39 µM] | Potency [13] | Potency [14] | Potency [15] | Potency [16]

CC(C)c1ccc(S(=O)(=O)O)cc1
inactive: Potency [1] | Potency [2] | Potency [3] | Potency [4] | Potency [5] | Potency [6] | Potency [7] | Potency [8] | Potency [9] | Potency [10] | Potency [12] | Potency [17] | Potency [18] | Potency [14] | Potency [15] | Potency [16]

C/C=C/C(=O)O
93.3 nM (active) and inactive: Potency [12]
inactive: Potency [1] | Potency [2] | Potency [3] | Potency [4] | Potency [5] | Potency [6] | Potency [7] | Potency [8] | Potency [9] | Potency [10] | Potency [11] | Potency [17] | Potency [18] | Potency [13] | Potency [15] | Potency [16]

CN(C)c1cccc(O)c1
43.9 µM (active) and inactive: Potency [2]
inactive: Potency [1] | Potency [3] | Potency [4] | Potency [5] | Potency [6] | Potency [7] | Potency [8] | Potency [9] | Potency [10] | Potency [11] | Potency [12] | Potency [17] | Potency [18] | Potency [13] | Potency [14] | Potency [15] | Potency [16]

CCC(C)c1ccccc1O (stereo not drawn)
inactive: Potency [1] | Potency [2] | Potency [3] | Potency [4] | Potency [5] | Potency [6] | Potency [7] | Potency [8] | Potency [9] | Potency [10] | Potency [11] | Potency [12] | Potency [17] | Potency [18] | Potency [13] | Potency [14] | Potency [15] | Potency [16]

COc1cc(S(N)(=O)=O)cc(C(=O)O)c1OC
inactive: Potency [1] | Potency [2] | Potency [3] | Potency [4] | Potency [5] | Potency [6] | Potency [7] | Potency [8] | Potency [9] | Potency [10] | Potency [11] | Potency [12] | Potency [17] | Potency [18] | Potency [13] | Potency [15] | Potency [16]
